Where “and” joins values, the source holds several entries; their conditions need not be identical. Equal entries are not always repeated. Records with an inconclusive call do not appear. Calls of active or inactive are those of the source. Unless noted, calls come from the whole dose curve; as a rule, active = well fitted curve in the direction sought with a large enough effect in the repeat runs; inconclusive = weak or mixed curves; inactive = no such curve, though single readings can be large; an effect the other way counts as inactive or inconclusive.
Experiments:
[1] = qHTS assay for small molecule agonists of the p53 signaling pathway (AID 651631; calls by dose curve; note: nearly all actives have a fitted effect of over 15% in size; note: potency is the fitted concentration of half-maximal effect)
Procedure, shortened: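 Fluorescence intensity from cleaved LiveBLAzer B/G substrate (2 h, room temperature) served as the signal. Beforehand, HCT-116 reporter cells bearing p53 response elements were treated 16 h at 37 °C with DMSO-dissolved compounds.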

[2] = qHTS assay for small molecule agonists of the p53 signaling pathway - cell viability (AID 651633; calls by dose curve; note: nearly all actives have a fitted effect of over 30% in size; note: potency is the fitted concentration of half-maximal effect)
Procedure, shortened: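 p53RE-bla cells were treated with compound for 16 hours at 37 C. Cytotoxicity was then measured as CellTiter-Glo luminescence after 30 min at room temperature.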

[3] = qHTS assay for small molecules that induce genotoxicity in human embryonic kidney cells expressing luciferase-tagged ATAD5 - cell viability (AID 651634; calls by dose curve; note: nearly all actives have a fitted effect of over 25% in size)
Procedure, shortened: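 Seeding of 2,000 HEK293T ATAD5-luciferase cells per well preceded pin-tool compound transfer. Plates sat 15.5 hr at 37C under 5% CO2, then fluorescence was read after 30 min with CellTiter-Fluor.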

[4] = qHTS assay for small molecule disruptors of the mitochondrial membrane potential - cell viability (AID 720634; calls by dose curve;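 note: human HepG2 liver cancer cells; series mostly up to about 83 µM; nearly all actives have a fitted effect of over 20% in size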)
Procedure, shortened: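 Measuring cytotoxicity alongside mitochondrial potential, the screen quantified ATP by luminescence in HepG2 cells after 1 hr compound incubation and a 30 min room-temperature CellTiter-Glo step.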

[5] = qHTS assay to test for compound auto fluorescence at 590 nm (red) in HepG2 cells (AID 720674)
Procedure, shortened: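 Seeding: 2,000 HepG2 cells/well, MEM/10% FBS, overnight 37 C. Dosing: compound vs DMSO. Incubation: 1 hr, 37 C, 5% CO2. Read: fluorescence 540 ex/590 em, Rose Bengal sodium as red reference.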

[6] = qHTS assay to test for compound auto fluorescence at 535 nm (green) in HepG2 cells (AID 720675)
[7] = qHTS assay to test for compound auto fluorescence at 460 nm (blue) in HEK293 cells (AID 720678)
Procedure, shortened: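 Blue-channel (Ex/Em 405/460 nm) intensity measured in HEK293 cultures after overnight compound exposure at 37C; signal expressed relative to triamterene. Cells plated 2,000 per well in 10% dialyzed FBS medium and allowed 4-5 hr to attach.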

[8] = qHTS assay to test for compound auto fluorescence at 535 nm (green) in HEK293 cells (AID 720680)
[9] = qHTS assay to test for compound auto fluorescence at 460 nm (blue) in HEK293 cell free culture (AID 720681)
Procedure, shortened: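 Compounds were added to cell-free DMEM with 10% FBS and fluorescence read directly. The blue channel used 405 nm excitation and 460 nm emission, with triamterene as the reference fluorophore.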

[10] = qHTS assay to test for compound auto fluorescence at 535 nm (green) in HEK293 cell free culture (AID 720682)
Procedure, shortened: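 Intrinsic compound fluorescence is measured in culture medium containing 10% FBS, with excitation at 485 nm and detection at 535 nm, referenced to fluorescein.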

[11] = qHTS assay to test for compound auto fluorescence at 590 nm (red) in HEK293 cell free culture (AID 720683)
Procedure, shortened: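 Cell-free wells of DMEM with 10% FBS received compound, and intrinsic fluorescence was read at excitation/emission 540/590 nm. Values expressed as equivalence to Rose Bengal sodium.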

[12] = qHTS assay to test for compound auto fluorescence at 590 nm (red) in HepG2 cell free culture (AID 720684)
Procedure, shortened: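 Compound was pinned into wells holding MEM with 10% FBS and no cells, and red fluorescence was read at Ex/Em 540/590 nm. Signal is expressed as auto fluorescence equivalency relative to Rose Bengal sodium.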

[13] = qHTS assay to test for compound auto fluorescence at 535 nm (green) in HepG2 cell free culture (AID 720686)
[14] = qHTS assay to test for compound auto fluorescence at 460 nm (blue) in HepG2 cells (AID 720687)
Procedure, shortened: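 HepG2 cells in MEM with 10% FBS, attached overnight at 37 C, were exposed to compound or DMSO for 1 hr at 37 C, 5% CO2. Blue fluorescence was read at 405/460 nm, with triamterene as reference fluorophore.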

[15] = qHTS assay for small molecule disruptors of the mitochondrial membrane potential (AID 720635); note: potency is the fitted concentration of half-maximal effect
Procedure, shortened: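 HepG2 cells exposed to compound 1 hr at 37C, then Mito-MPS dye 30 min. Ratio read of aggregate (540/590 nm) versus monomer (490/535 nm) fluorescence.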

[16] = qHTS assay to test for compound auto fluorescence at 590 nm (red) in HEK293 cells (AID 720679)
Procedure, shortened: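 Red-channel autofluorescence (Ex/Em 540/590 nm; Rose Bengal sodium reference) was measured after overnight 37C, 5% CO2 exposure of attached HEK293 cells, 2,000 per well in medium with 10% dialyzed FBS.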

[17] = qHTS assay to test for compound auto fluorescence at 460 nm (blue) in HepG2 cell free culture (AID 720685)
Procedure, shortened: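 Compound (23 nL) or DMSO pinned into cell-free MEM with 10% FBS; blue fluorescence read at 405/460 nm excitation/emission, expressed as auto-fluorescence equivalency to triamterene.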

[18] = molecular target: Glucocorticoid receptor (Homo sapiens) (UniProt P04150); assay: qHTS assay to identify small molecule agonists of the glucocorticoid receptor (GR) signaling pathway (AID 720691; active = well fitted activation curve with a large enough effect in the signal ratio in the repeat runs, not every such curve was filed as active; the % refers to the signal ratio)
Sequence of Glucocorticoid receptor (Homo sapiens) (P04150 whole entry, looked up): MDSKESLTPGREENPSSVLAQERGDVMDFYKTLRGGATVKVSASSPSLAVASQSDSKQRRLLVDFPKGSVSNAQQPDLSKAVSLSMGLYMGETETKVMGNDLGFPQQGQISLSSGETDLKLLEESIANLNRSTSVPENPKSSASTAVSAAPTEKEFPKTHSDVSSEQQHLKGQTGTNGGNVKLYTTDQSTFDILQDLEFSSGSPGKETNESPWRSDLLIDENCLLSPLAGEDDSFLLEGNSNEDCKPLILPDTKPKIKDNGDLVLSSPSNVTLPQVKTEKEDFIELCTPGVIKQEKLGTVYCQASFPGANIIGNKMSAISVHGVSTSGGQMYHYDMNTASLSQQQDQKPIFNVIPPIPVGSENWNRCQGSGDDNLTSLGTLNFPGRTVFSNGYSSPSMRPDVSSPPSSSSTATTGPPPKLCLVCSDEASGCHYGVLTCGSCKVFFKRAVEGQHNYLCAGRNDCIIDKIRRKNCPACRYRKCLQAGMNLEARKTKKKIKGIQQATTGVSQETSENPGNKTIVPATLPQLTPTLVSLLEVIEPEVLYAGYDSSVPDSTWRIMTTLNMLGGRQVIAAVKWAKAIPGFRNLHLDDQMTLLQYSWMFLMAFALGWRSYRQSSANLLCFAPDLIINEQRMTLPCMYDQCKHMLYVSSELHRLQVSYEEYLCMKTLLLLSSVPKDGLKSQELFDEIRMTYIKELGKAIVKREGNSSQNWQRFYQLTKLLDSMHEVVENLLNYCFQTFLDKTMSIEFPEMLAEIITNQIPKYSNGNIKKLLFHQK
Procedure, shortened: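 Reporter read-out: fluorescence intensity following 2 h room-temperature LiveBLAzer B/G FRET substrate loading. Prior step: GR-bla HeLa cells held 4 h, then treated 18 h at 37 C.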

[19] = molecular target: Glucocorticoid receptor (Homo sapiens) (UniProt P04150); assay: qHTS assay to identify small molecule antagonists of the glucocorticoid receptor (GR) signaling pathway (AID 720692; active = well fitted inhibition curve with a large enough effect in the signal ratio in the repeat runs, not every such curve was filed as active; the % refers to the signal ratio)
Procedure, shortened: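 Dexamethasone (5 nM final) stimulated a stably integrated GRE-beta-lactamase reporter in HeLa cells during 18 h co-incubation with compounds; signal was quantified as fluorescence intensity of B/G FRET substrate after 2 h.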

[20] = qHTS assay for small molecules that induce genotoxicity in human embryonic kidney cells expressing luciferase-tagged ATAD5 (AID 651632); note: nearly all actives have a fitted effect of over 15% in size
Procedure, shortened: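 Reporter cells (HEK293T) express luciferase-tagged ATAD5, a protein that accumulates after DNA damage. Treat 16 hr at 37C/5% CO2, add Amplite, wait 30 min at RT, and read luminescence.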

Measured: Potency

Nc1cc([N+](=O)[O-])ccc1C(=O)O
not listed: [15] | [16] | [17] | [18] | [19] | [20]
inactive: all other assays above

CN(C)C
not listed: [18] | [19] | [20]
inactive: all other assays above

COC(=O)CC(=O)OC
not listed: [4] | [15] | [20]
inactive: all other assays above

CCCCCCCCCCCCCO
not listed: [15] | [16] | [17] | [20]
inactive: all other assays above

CN1CCOCC1
not listed: [16] | [18] | [20]
inactive: all other assays above

Cc1ccc(C)c(O)c1
not listed: [17] | [18] | [20]
inactive: all other assays above

CCCCCCCCCCC(CO)CCCCCCCC (stereo not drawn)
not listed: [4] | [15] | [17] | [18] | [20]
inactive: all other assays above

C=CC(=O)OCCCC
not listed: [4] | [15] | [17] | [20]
inactive: all other assays above

CC(=O)Nc1ccc2c(c1)Cc1cc(NC(C)=O)ccc1-2
not listed: [15] | [20]
inactive: all other assays above

O=C(O)c1ccc(O)cc1
not listed: [3] | [18] | [20]
inactive: all other assays above

CC/C(=C(/CC)c1ccc(O)cc1)c1ccc(O)cc1
active: [1] 9.44 µM and 13.6 µM and 15.4 µM | [2] 60.6 µM | [15] 7.5 µM and 6.06 µM and 10.9 µM
not listed: [17] | [18] | [19] | [20]
inactive: all other assays above

COc1ccc2nc(N)sc2c1
not listed: [1] | [2] | [3] | [18]
inactive: all other assays above

C=C[C@H]1CN2CC[C@H]1C[C@H]2[C@H](O)c1ccnc2ccc(OC)cc12
not listed: [1] | [2] | [3] | [4] | [18] | [19]
inactive: all other assays above

CC(=O)O[C@]1(C(C)=O)CC[C@H]2[C@@H]3C=C(Cl)C4=CC(=O)CC[C@]4(C)[C@H]3CC[C@@]21C
not listed: [1] | [2] | [3] | [15] | [18] | [19] | [20]
inactive: all other assays above

CC1(C)NC(=O)N(c2ccc([N+](=O)[O-])c(C(F)(F)F)c2)C1=O
not listed: [1] | [4] | [15] | [18] | [19]
inactive: all other assays above
